# Pf growth 48h: Primary qHTS for delayed death inhibitors of the malarial parasite plastid, 48 hour incubation; P. falciparum luciferase growth in erythrocytes, 48 h; Potency, µM (top dose mostly 28.7 µM), for the others: at the top dose activity change, negative = inhibition, most hits filed as inhibitors; 310,000 compounds, 5.9% hits; AID 504832, 2011; further: potency means the concentration at half of the fitted maximal effect
#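 Growth was read as firefly luciferase luminescence after a 48 h, 37 C, 5% CO2 exposure of compounds to reporter-bearing P. falciparum cultures (0.1% parasitemia, 2% hematocrit final) in Albumax-supplemented RPMI 1640.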
# Giardia FBPA inh: qHTS Assay for Inhibitors of Fructose-1,6-bisphosphate Aldolase from Giardia Lamblia. A8B2U2. purified Giardia FBPA. Potency, µM (top dose mostly 59.6 µM), without a hit: at the top dose activity, negative = inhibition, most hits filed as inhibitors. 290,000 compounds, 0.71% hits. AID 2451, 2010; further: potency means the concentration at half of the fitted maximal effect; nearly all actives have a fitted effect of over 55% in size
# Target sequence (A8B2U2 whole entry, looked up): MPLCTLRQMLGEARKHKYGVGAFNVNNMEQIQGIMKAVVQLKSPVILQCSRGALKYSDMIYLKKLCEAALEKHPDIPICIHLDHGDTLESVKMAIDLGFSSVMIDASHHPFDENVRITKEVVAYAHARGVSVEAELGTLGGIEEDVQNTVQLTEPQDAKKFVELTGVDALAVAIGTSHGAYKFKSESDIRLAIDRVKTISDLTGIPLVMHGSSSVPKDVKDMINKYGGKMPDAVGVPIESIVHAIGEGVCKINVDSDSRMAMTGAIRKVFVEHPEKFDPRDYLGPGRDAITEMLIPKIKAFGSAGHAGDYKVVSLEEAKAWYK
#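 40 nM FBPA preincubated 10 min at RT with compound (up to 57.5 uM final), then substrate plus GAPDH/TPI/NAD/arsenate coupling and diaphorase/resazurin added. Fluorescence read after 20 min at RT, 525/598 nm.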
# Pf growth 96h: Primary qHTS for delayed death inhibitors of the malarial parasite plastid, 96 hour incubation | 320,000 compounds, 6.9% hits | Potency, µM (series often up to 28.7 µM), inactives show top-dose activity change, negative = inhibition, most hits filed as inhibitors | P. falciparum luciferase reporter growth, 96 h; further: potency means the concentration at half of the fitted maximal effect
#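 Two-generation exposure (96 h) targets delayed-death phenotype. Reporter parasites carrying integrated firefly luciferase, in red cells at 2% hematocrit and 0.05% parasitemia final, kept at 37 C, 5% CO2; luminescence loss indicates inhibition.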
# HCMV antiviral: qHTS Assay for inhibitors of the human cytomegalovirus (HCMV); activity change, negative = inhibition, % at 57.5 µM; HFF cells, HCMV-luciferase reporter, 72 h; hits give low values; 410,000 compounds, 4.5% hits; in the data active means activity change below about -60%; inconclusive means no clear call, values can overlap the other calls; inactive means above about -39%
#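 Inhibition of viral replication was scored as loss of reporter luminescence in HFFs infected with HCMV-luciferase (MOI 1 PFU/cell) for 72 h; compounds tested at 2 doses, normalized to buffer and Salinomycin controls.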
# Sm TGR block: qHTS Assay for the Inhibitors of Schistosoma Mansoni Peroxiredoxins; Schistosoma mansoni thioredoxin glutathione reductase (TGR), Q962Y6; purified TGR, DTNB reduction, TNB absorbance 405 nm; Potency, µM (highest dose often 114 µM), inactives show top-dose activity change, negative = inhibition, usual class: inhibitors; 360,000 compounds, 3% hits; AID 485364, 2010; further: potency means the concentration at half of the fitted maximal effect; nearly all actives have a fitted effect of over 60% in size
#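 Kinetic colorimetric format: TGR-catalysed, NADPH-driven DTNB reduction monitored via TNB absorbance. Enzyme dispensed at 20 nM; compound exposure 15 min at room temperature before reaction start.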
# An asterisk follows results filed as active; ? = inconclusive; . = not tested or not shown; [ ] = dose if it differs, or a comment. Shown are actives, neighbours in structure and some others; about 14% of the full set was active somewhere. Unless noted, the call rests on the fitted dose curve; in most records, active means well fitted curve in the direction sought with a large enough effect; inconclusive means small, poorly fitted or top-dose-only effect, or another doubt; inactive means no such curve, though single readings can be large; an effect the other way counts as inactive or inconclusive. On the % scale 0 is the no-effect control and ±100 the full control effect.
SMILES,Pf growth 48h,Giardia FBPA inh,Pf growth 96h,HCMV antiviral,Sm TGR block
CC(C)N(C(=O)[C@H]1CC(CC(=O)NCC23CC4CC(CC(C4)C2)C3)C(=O)N2CCc3c([nH]c4ccccc34)[C@]12C)C(C)C (stereo not given in full),.,.,.,-74*,.
CC(C)(C)S(=O)(=O)N1C[C@@H]2CC(=O)C(CCO)=C2[C@H]1CCO,.,.,.,20,.
CC/C(=N\NC(=O)c1c[nH]c2ccccc12)c1cccs1,?,-12%,13µM*,85,-3%
O=C(O)CNS(=O)(=O)c1ccc(C2CCCCC2)cc1,4%[5.75 µM],25%,0.47µM*,?,7%
Cc1cccc(C)c1OCC(=O)Nc1cc(Cl)ccc1-n1cncn1,13µM*,.,13µM*,-1,-2%
COCc1cc(C)nc2sc(C(=O)Nc3ccccc3O)c(N)c12,.,.,.,-24,-4%
Cc1ccc(-c2cc(C(=O)N/N=C/c3c(C)nn(-c4ccccc4)c3C)n[nH]2)s1,?,1%,60%,-92*,-9%
COCCC(=O)N1CCCC(C(=O)c2ccc(C(F)(F)F)cc2)C1 (stereo not given),-1%,9%,13µM*,124,-1%
O=C(NCc1ccc(F)cc1)c1ccc(S(=O)(=O)N2CCCC2)cc1,.,.,.,-8,.
Cc1cc(Oc2ccc(N)cn2)cc(C)c1Cl,5%,-6%,24%,25,40µM*
O=C(Nc1cccc(C(F)(F)F)c1)c1ccc2sc([C@H]3C[C@H](O)[C@@H](CO)O3)nc2c1,.,.,.,-91*,.
CC(NC(=O)CN1C(=O)NC2(CCCCCCC2)C1=O)c1ccccc1 (stereo not given),.,.,.,-6,.
COc1ccc(N(C)S(=O)(=O)c2cccc(C(=O)Nc3cccc(C(=O)NC4CC4)c3)c2)cc1,5.2µM*,.,15µM*,-8,0%
Cc1ccc(C(=O)N[C@H](C(=O)Nc2cccc(S(=O)(=O)N3CCOCC3)c2)C(C)C)cc1,.,.,.,-13,.
Cc1ccc(NC(=O)c2cc(S(=O)(=O)N3CCCCC3)cs2)cc1,.,-2%,?,-81*,2%
Cn1c(=O)[nH]c(=O)c2c1nc(CN1CCN(c3cccc(Cl)c3)CC1)n2CCCc1ccccc1,9.3µM*,3%,13%,35,-2%
O=C(CSc1nnc(Nc2ccccc2F)s1)NCc1ccco1,?,-17%,?,-31,50µM*
COc1cc(C=C2C(=O)c3ccccc3C2=O)ccc1O,33%,-9%,5%,-8,-5%
CCCOc1ccc(NC(=O)CC2C(=O)N(c3ccc(C)cc3)C(=O)N2Cc2cccc(OC)c2)cc1 (stereo not given),.,.,.,-19,-1%
CCN(CC)C(=O)Cn1cc(/C=C(\C#N)C(=O)N2CCN(c3ccccc3)CC2)c2ccccc21,?,1%,10µM*,4,-21%
Nc1c(-c2ccccc2)c(CSc2nc3ccccc3[nH]2)nn1-c1cccc(Cl)c1,-31%,0%,?,-95*,-9%
CCOC(=O)c1c(N)n(-c2cc(C)cc(C)c2)c2nc3ccccc3nc12,.,.,.,15,-8%
Cc1ccc(NC(=O)CN2CCC(NC(=O)C3CCCCC3)CC2)c(Br)c1,-2%,4%,12µM*,?,-14%
CC(=O)c1ccc(N=c2scc(C)n2C(C)C)cc1,33%,-1%,-6%,-40,-2%
CC(C)(C)NC(=O)N1c2ccccc2Sc2ccccc21,3%,10%,110%,-60*,-4%
SMILES,Pf growth 48h,Giardia FBPA inh,Pf growth 96h,HCMV antiviral,Sm TGR block
CNc1ccc(Br)cc(C(=O)/C=C/c2cccc(Cl)c2Cl)c1=O,?,?,?,51,2.5µM*
CC(C)CN1CC2(CCN(C(=O)c3cnccn3)CC2)C1,.,1%,.,.,.
CN(C)CCC(C(=O)c1ccccc1)c1cccnc1 (stereo not given),.,.,.,25,.
O=C(COc1ccc(C(=O)c2ccccc2)cc1)NC1CCCCC1,9%,0%,44%,-84*,0%
COc1cc(C(C(=O)NC2CCCCC2)N(Cc2cccs2)C(=O)Cc2c[nH]c3ccccc23)cc(OC)c1OC (stereo not given),9.3µM*,-3%,8.3µM*,-79*,2%
C[C@H]1C(=O)N(C)CCN1C(=O)c1ccc(OC2CCN(CCc3ccccc3)CC2)cc1,.,.,.,-30,.
c1ccc(-c2nc3c4ccccc4ccn3c2CN2CCCCC2)cc1,?,-7%,?,42,18%
COc1ccccc1OCC(=O)Nc1cc(Cl)ccc1Oc1ccccc1,-76%,10%,31%,-25,-15%
Cc1nnc(SCC(=O)NCc2cccc(F)c2)c2nn(-c3ccccc3)c(C)c12,.,.,.,-61*,-3%
COC(=O)c1ccc(-n2c(CCC(=O)O)ccc2-c2ccccc2)cc1,-3%,7%,3.7µM*,.,14µM*
COc1ccc(C2N(c3ccc(Cl)cc3)C(=O)C3CCCN32)cc1 (stereo not given),.,8%,?,-1,-3%
O=C(Nc1ccc2oc(-c3cccnc3)nc2c1)c1ccc(-c2ccc(OC(F)(F)F)cc2)o1,.,.,.,-9,8.9µM*
CCCC1=Nc2cc(C(=O)NCCc3ccc(OCC)cc3)ccc2Sc2ccccc21,.,.,.,?,6%
CCOC(=O)C1(CC)NC(c2ccco2)C2C(=O)N(c3ccc(C)cc3)C(=O)C21 (stereo not given),-6%,-10%,7%,43,45µM*
Cc1ccc(S(=O)(=O)Oc2ccccc2/C=C2/SC(=O)NC2=O)cc1,-11%,-5%,?,-22,5%
Cc1ccc(S(=O)(=O)Cn2nnnc2CN(Cc2ccco2)CC2CCCO2)cc1 (stereo not given),?,-2%,4.1µM*,0,28µM*
Cc1cccc(-c2noc(-c3cc(C(C)C)[nH]n3)n2)c1,.,.,.,39,18%

# Screening results as filed in PubChem.
